In the library only some 4.7% were active in any assay of this set; here they are far more common.
HSF-1 act: HSF-1 activators, primary screen, NIH3T3-HGL cells, MG132 stress, luminescence, single point | NIH3T3-HGL HSF-1 luciferase reporter, 8 h; 100% = twice DMSO control signal | activation, % at 9 µM | 1.7% of 300,000 active | AID 504408, 2011;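 active = mean replicate activation of at least 50% with a set share of replicates each reaching 50%; inconclusive = only one of those two conditions met; inactive = mean below 50% and too few replicates reaching it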
TROY signal inh: inhibitors of TROY-driven NF-kB signaling, primary screen, Q293 LMP1-TROYcd cells, NF-kB luciferase, uHTS; inhibition, % at 10 µM; 0.98% of 360,000 active; Q293 LMP1-TROYcd NF-kB luciferase reporter, 4 h; AID 1347056, 2019;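 active = compounds whose plate-normalised and pattern-corrected inhibition of the luciferase reporter signal at the single screening dose is 50% or more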
EBV LMP1 NFkB: EBV LMP1-driven NF-kappaB luciferase reporter inhibitors, primary screen, cell-based, luminescence, single point | AID 504558, 2011 | 0.69% of 350,000 active | inhibition, % at 12.5 µM | LMP1-induced NF-kappaB luciferase reporter cells; in the data active = inhibition above about 41%; inconclusive = no clear call, values can overlap the other calls
HSF1 inhib: HSF1 inhibitors in luciferase reporter cells, primary screen, cell-based, NIH3T3, luminescence; AID 2098, 2009; activity change, negative = inhibition, % at 7.5 µM (by protocol); NIH3T3-HGL HSE-luciferase, MG132-induced, luminescence 8 h; stronger effect = lower value; 0.77% of 300,000 active;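 active = more than half of replicate wells show activity change below -50%, luminescence cut by over half; inconclusive = some wells, but at most half, below -50%; inactive = no replicate well below -50%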;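 also: luciferase reports HSF-1 transcriptional activity via heat shock element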
TWEAK Fn14 block: inhibitors of TWEAK-Fn14 signaling, primary screen, luciferase reporter cells, uHTS | 2% of 360,000 active | TWEAK-stimulated Fn14 reporter cells, luciferase luminescence, 8 h | inhibition, % at 10 µM | AID 1159606, 2016; in the data active = inhibition above about 50%
HSP90 refold inh: HSP90 inhibitors, primary screen, cell lysate, luminescence | Heat shock protein HSP 90 (rabbit reticulocyte lysate; luciferase refolding) | Rabbit reticulocyte lysate, luciferase refolding luminescence, 3 h | inhibition, % at 5.6 µM | 0.91% of 290,000 active;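 active = inhibition above the screen-wide mean plus 3 SD, computed separately per campaign, cut at about 16% in these data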;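 also: inhibitors lower the luminescence because luciferase stays unfolded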
Of the large screens only hits and unclear results are named; the others gave an inactive call.

O=[N+]([O-])c1ccc(N2CCOCC2)cc1NCc1ccccc1	none (no result: HSF-1 act, HSF1 inhib)
Cc1c(C(=O)NCC2COc3ccccc3O2)oc2ccc(S(=O)(=O)N3CC(C)CC(C)C3)cc12 (stereo not given)	none
Cc1ccc(NC(=O)CSc2ncnc3ccccc23)cc1S(=O)(=O)N1CCOCC1	TROY signal inh 53, TWEAK Fn14 block 71
CC(=O)OC(CC(=O)O)C[N+](C)(C)C (stereo not given)	none
COc1ccc(NC(=O)n2ncc3c(C)cccc32)cc1OC	HSF-1 act 53
O=C(N/N=C/C(Br)=C\c1ccccc1)c1ccc2nc[nH]c2c1	HSF-1 act 125
COc1ccc(OCC(=O)Nc2ccc3c(c2)nc(CCN2CCOCC2)n3C)cc1	none
COc1ccc(/C=C(\C#N)C(=O)Nc2cc(C)c(Cl)cc2OC)cc1O	HSF1 inhib -64
O=C(Nc1ccc(F)cc1)Nc1nnc(-c2ccncc2)s1	none
COc1ccc(S(=O)(=O)N(C)C[C@@H]2Oc3cc(Br)ccc3S(=O)(=O)N([C@H](C)CO)C[C@@H]2C)cc1	none (no result: HSF-1 act, HSF1 inhib, HSP90 refold inh)
COc1cccc(-c2nc3ccc([N+](=O)[O-])cc3o2)c1	none
O=C(CCNC(=O)c1ccc(Cl)cc1)NCCC1=CCCCC1	none (no result: HSP90 refold inh)
COc1ccc(CNC(=O)c2sc(=S)n(-c3ccccc3)c2N)cc1	HSF1 inhib -67.4
CC(=O)Nc1ccc(C2=NN(Cc3nnc(-c4ccccc4)o3)C(=O)SC2)cc1	HSF-1 act 88
Cc1ccc(C(=O)c2coc3ccc(O)c(Cl)c23)cc1	none
N/C(=N\c1nc2c(c(=O)[nH]1)CCC2)Nc1ccccc1C(F)(F)F	HSF-1 act 56
COc1ccc(C)c2sc(N(CCCN(C)C)C(=O)c3ccc(S(=O)(=O)N4CCc5ccccc5C4)cc3)nc12	HSF1 inhib inconclusive (no result: HSP90 refold inh)
COc1ccccc1NC(=O)COC(=O)C1CC(=O)N(c2ccc3c(c2)OCCO3)C1 (stereo not given)	TWEAK Fn14 block 64 (no result: HSF-1 act, HSF1 inhib, HSP90 refold inh)
COc1ccc([N+](=O)[O-])cc1NCc1c(F)cccc1F	TWEAK Fn14 block 59 (no result: HSF-1 act, HSF1 inhib, HSP90 refold inh)
CC(C)CN(C(=O)COC(=O)CCSc1ccc(Cl)cc1)c1c(N)n(Cc2ccccc2)c(=O)[nH]c1=O	none (no result: HSF-1 act, HSF1 inhib, HSP90 refold inh)
CCN1C(=O)[C@H]2[C@@H](c3ccc(C(F)(F)F)cc3)N[C@]3(CCCN(Cc4ccc(OC)cc4)C3=O)[C@H]2C1=O	none (no result: HSF-1 act, HSF1 inhib, HSP90 refold inh)
COc1cc(-c2noc(C)c2/C=C/c2ccc(OC(C)=O)cc2)cc(OC)c1OC	TWEAK Fn14 block 52
Cc1cccc(OCC(=O)OCC(=O)Nc2sccc2C(N)=O)c1	none (no result: HSF-1 act, HSF1 inhib, HSP90 refold inh)
Cc1ccc(S(=O)(=O)c2nc(Nc3nccs3)sc2Cl)cc1	TROY signal inh 52
CCOC(=O)c1sc(NC(=O)CSc2nc(C)cc(-c3ccccc3)n2)c(C#N)c1C	none
CCOC(=O)C1CCN(C(=O)c2[nH]c(C(F)(F)F)nc2-c2ccccc2)CC1	none (no result: HSF-1 act, EBV LMP1 NFkB, HSF1 inhib, HSP90 refold inh)
CCC(c1nnnn1-c1ccc2c(c1)OCCO2)N1CCN(c2ccccn2)CC1 (stereo not given)	none (no result: HSF-1 act, EBV LMP1 NFkB, HSF1 inhib, HSP90 refold inh)
Cc1cn([C@@H](CCCCNC(=O)OC(C)(C)C)C(=O)NCCCCCCCCCCC(=O)N2CCN(C(=O)OC(C)(C)C)CC2)nn1	TROY signal inh 70.4, TWEAK Fn14 block 87.7 (no result: HSF-1 act, HSF1 inhib, HSP90 refold inh)
Cn1c(=O)c2c(ncn2CCC(=O)N/N=C/c2cccnc2)n(C)c1=O	TWEAK Fn14 block 84
c1csc(-c2ccc3nncn3c2)c1	none (no result: HSF-1 act, EBV LMP1 NFkB, HSF1 inhib, HSP90 refold inh)
O=C1N/C(=C/c2cccn2-c2ccc(F)cc2)C(=O)N1Cc1ccccc1F	TWEAK Fn14 block 75
O=C(c1ccco1)N1CCN(C(=O)c2ccc(COc3ccc4c(c3)CCC4)o2)CC1	none
Cc1cc2ccccc2n1CCNC(=O)C(C)(C)C	none (no result: HSP90 refold inh)
COc1ccc2c(C)nc(Nc3nc(C)c(C)c(=O)[nH]3)nc2c1	TWEAK Fn14 block 53
COCCN1C(=O)/C(=C2/C(=O)N(CC(=O)Nc3ccccc3Cl)c3ccccc32)SC1=S	none
Nc1nc(Nc2cccc(F)c2)nc(NCc2ccco2)c1[N+](=O)[O-]	HSF-1 act 54.3
CCc1nc(SCC(=O)NCCc2ccc(OC)c(OC)c2)c2c(=O)n(C)c(=O)n(C)c2n1	HSF1 inhib -78 (no result: HSP90 refold inh)
Cc1cccc(OCCCC(=O)Nc2nccs2)c1	HSF-1 act 66.7
CN(C(=O)/C=C/c1cnc2ccccc2c1)C1CCCCC1	TWEAK Fn14 block 52
CC(C)(C)OC(=O)NCCCCCc1cn(CC(=O)NCCCCCCCCCCC(=O)N2CCN(C(=O)OC(C)(C)C)CC2)nn1	none (no result: HSF-1 act, HSF1 inhib, HSP90 refold inh)
Cc1ccc(N2C(=O)c3ccccc3C2Nc2cccnc2)nc1 (stereo not given)	EBV LMP1 NFkB 81
C=CCC[C@@H](Cc1ccc(F)cc1)C(=O)OC[C@@H](Cc1c[nH]c2ccccc12)NC(=O)[C@H](CC=C)CC(=O)N(CCO)Cc1ccccc1	TWEAK Fn14 block 58 (no result: HSF-1 act, HSF1 inhib, HSP90 refold inh)
CC(=O)N/C(N)=N/c1nc(=O)c2ccccc2s1	none
CC1Cc2ccccc2N1C(=O)C12CCC(C)(C(=O)C1)C2(C)C (stereo not given)	HSF1 inhib -63
OC[C@@H]1CN(Cc2cccc3ccccc23)C[C@H](n2cnc3c(NCc4ccco4)ncnc32)O1	none (no result: HSF-1 act, EBV LMP1 NFkB, HSF1 inhib, HSP90 refold inh)
CC1=NN(c2cccc(C(=O)O)c2)C(=O)/C1=C\C=C\c1ccco1	none
O=C(Nc1cccc(NC(=O)c2ccc(Cl)cc2)n1)c1ccc(Cl)cc1	none
CC(=O)c1c(C)oc2ccc(NS(=O)(=O)c3ccc(F)cc3C)cc12	TWEAK Fn14 block 56
COc1ccc(C(NC(=O)C2CCN(C/C=C/c3ccc(OC(C)=O)c(OC)c3)CC2)c2ccccn2)cc1 (stereo not given)	none (no result: HSF-1 act, EBV LMP1 NFkB, HSF1 inhib, HSP90 refold inh)
COc1ccc(Nc2nc(N)nc(CSc3nnc(N)s3)n2)cc1	none
Cc1cccc(N2CCN(C(=O)C3(S(=O)(=O)c4ccc(Cl)cc4)CC3)CC2)c1C	none
CC(C)CN1CCC1(C)C(=O)Nc1cccc(C#N)c1 (stereo not given)	none (no result: HSF-1 act, EBV LMP1 NFkB, HSF1 inhib, HSP90 refold inh)
O=C(CSc1nc(O)cc(=O)n1-c1ccccc1)Nc1nc2ccccc2s1	TROY signal inh 64
Cc1noc(C)c1NC(=O)N(C)C[C@@H]1Oc2cc(Br)ccc2S(=O)(=O)N([C@H](C)CO)C[C@@H]1C	none (no result: HSF-1 act, HSF1 inhib, HSP90 refold inh)
COc1ccc(CN2C(=O)CCC2(C)c2nnnn2Cc2ccccc2)cc1 (stereo not given)	none (no result: HSF-1 act, EBV LMP1 NFkB, HSF1 inhib, HSP90 refold inh)
COc1ccc2nc(NC(=O)CSc3nc4ccccc4o3)sc2c1	TROY signal inh 68
CCOc1ccccc1C(=O)N[C@H](C(=O)OCc1cc([N+](=O)[O-])cc2c1OCOC2)C(C)C	EBV LMP1 NFkB 49
